Experimental data reported in PubChem BioAssay AID528 (NMMLSC, 2006).
The whole screen tested about 24,000 compounds, of which fewer than 10 were called active. Inconclusive results (about 9%) are left out.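 How the source made its calls: active means fluorescent ligand binding to cells raised by more than 40% of the manganese-induced maximum; inconclusive means compound's own fluorescence above 85% of the ligand control signal; inactive means the rest.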 The list is a sample of the results.

Target: Integrin alpha-4 (Homo sapiens) (UniProt P13612)
Experiment: increased LDV-FITC ligand binding on VLA-4 – Jurkat cells, flow cytometry, primary screen (AID 528);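 further: 0% = ligand binding without compound and 100% = manganese-stimulated maximal binding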
Conditions: active compounds read high, screened at 10 µM (by protocol)

Sequence of Integrin alpha-4 (Homo sapiens) (P13612 whole entry, looked up): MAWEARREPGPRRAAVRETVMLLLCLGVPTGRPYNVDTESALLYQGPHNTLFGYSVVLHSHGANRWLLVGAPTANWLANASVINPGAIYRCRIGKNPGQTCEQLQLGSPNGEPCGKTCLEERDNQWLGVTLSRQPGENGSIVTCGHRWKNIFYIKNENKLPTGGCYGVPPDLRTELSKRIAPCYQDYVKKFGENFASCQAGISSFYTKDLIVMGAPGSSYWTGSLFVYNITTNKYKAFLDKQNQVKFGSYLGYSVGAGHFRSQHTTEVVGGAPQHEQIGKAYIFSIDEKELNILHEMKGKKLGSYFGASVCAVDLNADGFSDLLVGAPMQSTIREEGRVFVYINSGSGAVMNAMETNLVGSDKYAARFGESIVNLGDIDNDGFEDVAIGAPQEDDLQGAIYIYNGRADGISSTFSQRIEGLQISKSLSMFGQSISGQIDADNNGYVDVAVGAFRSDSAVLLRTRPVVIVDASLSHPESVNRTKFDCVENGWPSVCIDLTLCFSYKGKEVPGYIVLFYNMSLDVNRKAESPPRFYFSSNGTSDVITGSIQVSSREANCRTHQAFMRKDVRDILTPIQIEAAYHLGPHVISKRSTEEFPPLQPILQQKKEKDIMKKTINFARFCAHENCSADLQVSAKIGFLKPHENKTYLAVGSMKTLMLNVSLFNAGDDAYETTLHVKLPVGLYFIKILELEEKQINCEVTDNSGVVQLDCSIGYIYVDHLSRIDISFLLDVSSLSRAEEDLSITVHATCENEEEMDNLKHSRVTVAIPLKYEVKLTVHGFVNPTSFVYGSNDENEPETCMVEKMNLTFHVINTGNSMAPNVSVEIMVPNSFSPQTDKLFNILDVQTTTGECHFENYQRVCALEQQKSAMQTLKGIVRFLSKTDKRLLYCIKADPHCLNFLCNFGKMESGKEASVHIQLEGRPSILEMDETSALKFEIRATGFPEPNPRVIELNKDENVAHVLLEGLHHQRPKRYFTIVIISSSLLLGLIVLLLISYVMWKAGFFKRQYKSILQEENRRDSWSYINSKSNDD

activation, inactive:
COC(=O)c1ccc(CN(c2ccccc2OC)S(=O)(=O)c2cccs2)o1 -2%
O=C(CCS(=O)(=O)Cc1ccccc1F)NCCCN1CCCCC1 -2%
COc1ccc(CN2C(=O)CN=C2Nc2ccc(C)cc2C)cc1 6%
COc1cccc(N2C(=O)CC(N3CCN(S(=O)(=O)c4ccccc4)CC3)C2=O)c1 (stereo not drawn) -2%
CN(CCCNC(=O)CN1C(=O)CC(C)(C)S(=O)(=O)c2ccccc21)C1CCCCC1 6%
Cc1ccc(NC(=O)CCNS(=O)(=O)c2ccc3c(c2)oc(=O)n3C)cc1C 9%
O=C(COC(=O)c1ccccc1C(=O)c1ccccc1)c1ccco1 2.5%
CNC(=O)Nc1cc(C(C)(C)C)no1 -2%
Cc1cc(=O)n2nc(N3CCCC(C(=O)NCCC4=CCCCC4)C3)sc2n1 (stereo not drawn) -3%
CC(c1cccnc1)N(CCN(C)C)C(=O)Nc1ccc(Cl)c(Cl)c1 (stereo not drawn) -2%
CSc1sc(C)cc1C1C(C#N)=C(N)N(c2cccnc2)C2=C1C(=O)CCC2 (stereo not drawn) 0%
COc1ccc(C2C3=C(OC(C)=O)c4ccccc4C3=Nc3c2c(=O)n(C)c(=O)n3C)cc1 (stereo not drawn) -0.5%
COCCNC(=O)CN1C(=O)CSc2ncccc21 2.7%
CC(=O)Nc1ccc(S(=O)(=O)N2CCC(N(C)CCC(C)C)CC2)cc1 4%
CCOC(=O)N1CCC(NC(=O)COc2cc(=O)n(C)c3ccccc23)CC1 -3%
O=C(O)CCN1C(=O)CC2(CCCCC2)C1=O -1%
c1cc(-c2nn[nH]n2)ccc1CN1CCCCC1 1%
O=C(O)CSCNC(=O)CC12CC3CC(CC(C3)C1)C2 13%
CCC(C)NC(=O)C1CCC(=O)N1Cc1ccc(C)cc1 (stereo not drawn) 4%
O=c1c(-c2ccccc2)coc2c(CN3CCOCC3)c(O)ccc12 9.5%
Cc1noc(C)c1S(=O)(=O)N(CC(=O)NCc1ccc(Cl)cc1)c1ccc2c(c1)OCO2 3%
CC(C)C(=O)Nc1c(C(=O)c2ccc(F)cc2)oc2ccccc12 -2%
O=C(CCCCn1c(=O)[nH]c2ccccc2c1=O)NCc1ccc2c(c1)OCO2 10%
CCCC(=O)NC(C)C(c1cccs1)N1CCN(c2ccccc2)CC1 (stereo not drawn) -2%
Cn1cccc1C1(C(F)(F)F)NCCNC1=O (stereo not drawn) 1%
Cc1ccccc1CSc1nnc(Cn2c(=O)sc3ccccc32)n1C 4%
Nc1nonc1C(=O)NCCc1ccccc1 6%
CCOc1ccc(-c2nnc3ccc(SC)nn23)cc1 4%
